From PubChem BioAssay (EPA / NIEHS) come the findings set out here.

The target of assay [1] is human Vitamin D Receptor (VDR), VDR (gene 7421) (UniProt P11473). Put plainly: ATG_VDR_TRANS: Attagene TRANS-FACTORIAL HepG2 Assay for human Vitamin D Receptor (VDR) (AID 2283022; active = hit-call score of the fitted dose curve at least 0.9, where 1 is the maximum). The essentials: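 RT-PCR/capillary electrophoresis read-out of reporter mRNA induction in transiently transfected HepG2; 24 h dosing; chimeric NR-Gal4 (TRANS format); gain-of-signal fit against DMSO baseline.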

Assay [2] in a line: BSK_3C_SRB: Viability Assessment in the BioMAP Diversity Plus: 3C Assay (AID 2283023).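 Also: fitted both ways against DMSO so a hit may be signal rise or drop.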 To be noted: primary human endothelial cells (HUVEC). A digest of the protocol: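 HUVEC, 24 h post-dose; 10% TCA fix, 0.1% SRB stain, A560 nm. Bidirectional curve fit vs DMSO negative control.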
Read-out in assay [3]: Matrix Metallopeptidase 1 (MMP1), MMP1 (gene 4312)
Put plainly: BSK_BE3C_MMP1: BioMAP Diversity Plus: BE3C Assay for Matrix Metallopeptidase 1 (MMP1) Biomarker Activity (AID 2283024). To be noted: primary human bronchial epithelial cells; actives raise or lower the signal. The essentials:
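ELISA measurement of MMP-1 after 24 h compound exposure of primary human bronchial epithelial cells. Changes in either direction fitted relative to DMSO; parallel SRB staining checked overt cytotoxicity.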

The nature of assay [4]: BSK_3C_Vis: BioMAP Diversity Plus: 3C Assay for Morphology Visualization (AID 2283025).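 Also: fitted both ways so gain or loss versus DMSO counts.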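 As to AC50: light microscopy image of cell morphology used as background control.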 To be noted: primary human endothelial cells (HUVEC). The essentials: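 Light-microscopy visualization of HUVEC cultures at 24 h post-treatment, with DMSO as baseline for bidirectional fitting.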
Read-out in assay [5]: Pselectin, SELP (gene 6403)
The assay is described as follows: BSK_4H_Pselectin: BioMAP Diversity Plus: 4H Assay for Pselectin Biomarker Activity (AID 2283026). As to conditions: primary human endothelial cells (HUVEC); actives raise or lower the signal. The essentials: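 ELISA of surface P-selectin on HUVEC, 24 h after dosing, with parallel SRB staining (0.1% after 10% TCA fixation, 560 nm) for overt cytotoxicity. Activity fitted in both directions relative to DMSO.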

Assay [6] in a line: BSK_4H_SRB: Viability Assessment in the BioMAP Diversity Plus: 4H Assay (AID 2283027).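 Also: cells exposed to compound for 24 h before staining.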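 As to AC50: curves fitted both ways versus DMSO so AC50 may be loss or gain.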 As to conditions: primary human endothelial cells (HUVEC). The essentials:
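HUVEC, 24 h post-dose; 10% TCA fix, 0.1% SRB stain, A560 nm. Total protein = overt cytotoxicity, parallel to biomarker read. Bidirectional fit vs DMSO baseline.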

Read-out in assay [7]: Thrombomodulin, THBD (gene 7056)
The assay is described as follows: BSK_3C_Thrombomodulin: BioMAP Diversity Plus: 3C Assay for Thrombomodulin Biomarker Activity (AID 2283029). To be noted: primary human endothelial cells (HUVEC); actives raise or lower the signal. The essentials: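 ELISA measurement of thrombomodulin on HUVEC surface 24 h after chemical dosing; activity fitted in both directions relative to DMSO vehicle.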

Read-out in assay [8]: Urokinase-type plasminogen activator receptor (uPAR), PLAUR (gene 5329)
The assay is described as follows: BSK_4H_uPAR: BioMAP Diversity Plus: 4H Assay for Urokinase-type plasminogen activator receptor (uPAR) Biomarker Activity (AID 2283030). As to conditions: primary human endothelial cells (HUVEC); actives raise or lower the signal. A digest of the protocol: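 HUVEC, 24 h post-dose; uPAR by ELISA; bidirectional fit vs DMSO baseline.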

Read-out in assay [9]: Vascular endothelial growth factor receptor 2 (Homo sapiens) (UniProt P35968)
Put plainly: BSK_4H_VEGFRII: BioMAP Diversity Plus: 4H Assay for Vascular endothelial growth factor receptor 2 (VEGFR2) Biomarker Activity (AID 2283031).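 As to AC50: cell-surface VEGFR2 protein level quantified by ELISA.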 To be noted: primary human endothelial cells (HUVEC); actives raise or lower the signal. A digest of the protocol: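 HUVEC (human primary), 4H system; 24 h post-dose; VEGFRII by ELISA; bidirectional curve fit vs DMSO baseline; gain or loss of signal scored.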

Read-out in assay [10]: Human Leukocyte Antigen - DR isotype (HLADR), HLA-DRA (gene 3122)
The assay is described as follows: BSK_BE3C_HLADR: BioMAP Diversity Plus: BE3C Assay for Human Leukocyte Antigen - DR isotype (HLADR) Biomarker Activity (AID 2283032). As to conditions: primary human bronchial epithelial cells; actives raise or lower the signal. The essentials: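 Cell-surface HLA-DR ELISA readout at 24 h after dosing in the BE3C primary human lung bronchial epithelial system; gain or loss of signal against DMSO, with parallel sulforhodamine B staining of total protein for overt cytotoxicity.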

Read-out in assay [11]: Interferon-gamma inducible Protein 10 (IP10), CXCL10 (gene 3627)
Put plainly: BSK_BE3C_IP10: BioMAP Diversity Plus: BE3C Assay for Interferon-gamma inducible Protein 10 (IP10) Biomarker Activity (AID 2283034). To be noted: primary human bronchial epithelial cells; actives raise or lower the signal. The essentials: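 IP-10 quantified by ELISA in human primary bronchial epithelial cell cultures at 24 hours post-dosing. Gain or loss of signal fitted relative to DMSO; parallel SRB staining assessed overt cytotoxicity.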

Read-out in assay [12]: Monokine induced gamma interferon (MIG), CXCL9 (gene 4283)
The assay is described as follows: BSK_BE3C_MIG: BioMAP Diversity Plus: BE3C Assay for Monokine induced gamma interferon (MIG) Biomarker Activity (AID 2283035). To be noted: primary human bronchial epithelial cells; actives raise or lower the signal. A digest of the protocol:
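Dose cells (human primary bronchial epithelial), incubate 24 h, quantify MIG by ELISA, then fit concentration–response in both directions relative to DMSO control.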

Read-out in assay [13]: Transforming growth factor beta 1 (TGFb1), TGFB1 (gene 7040)
Put plainly: BSK_BE3C_TGFb1: BioMAP Diversity Plus: BE3C Assay for Transforming growth factor beta 1 (TGFb1) Biomarker Activity (AID 2283036;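 as to outcome: TGF-b1 protein level measured by ELISA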). To be noted: primary human bronchial epithelial cells; actives raise or lower the signal. The essentials: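 ELISA readout of TGF-b1 from human lung bronchial epithelial primary cells, taken 24 h post-treatment. Gain or loss of signal fitted relative to DMSO baseline, with parallel SRB staining for overt cytotoxicity.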

Read-out in assay [14]: Plasminogen activator inhibitor-1 (PAI1), SERPINE1 (gene 5054)
Put plainly: BSK_BE3C_PAI1: BioMAP Diversity Plus: BE3C Assay for Plasminogen activator inhibitor-1 (PAI1) Biomarker Activity (AID 2283037). To be noted: primary human bronchial epithelial cells; actives raise or lower the signal. The essentials:
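PAI-1 was measured by ELISA in human primary bronchial epithelial cultures 24 h after chemical dosing, with cytotoxicity checked by SRB total-protein staining in parallel cultures. Activity was fitted in both directions relative to DMSO.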

Read-out in assay [15]: urokinase plasminogen activator (uPA), PLAU (gene 5328)
The assay is described as follows: BSK_BE3C_uPA: BioMAP Diversity Plus: BE3C Assay for urokinase plasminogen activator (uPA) Biomarker Activity (AID 2283038).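 As to outcome: uPA protein level quantified by ELISA in cell cultures; uPA read one day after compound addition.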 As to conditions: primary human bronchial epithelial cells; actives raise or lower the signal. A digest of the protocol:
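ELISA read-out of uPA in human lung primary bronchial epithelial cultures, 24 h post-dosing. Gain or loss of signal fitted bidirectionally relative to DMSO baseline; cytotoxicity checked in parallel cultures via SRB total protein stain.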

Read-out in assay [16]: Urokinase-type plasminogen activator receptor (uPAR), PLAUR (gene 5329)
The assay is described as follows: BSK_BE3C_uPAR: BioMAP Diversity Plus: BE3C Assay for Urokinase-type plasminogen activator receptor (uPAR) Biomarker Activity (AID 2283039).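 As to outcome: cells exposed to compound for one day before measurement.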 To be noted: primary human bronchial epithelial cells; actives raise or lower the signal. The essentials: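 uPAR levels were measured by ELISA after 24 h compound treatment of primary human bronchial epithelial cells, fitted in both directions relative to DMSO. Parallel SRB staining served as the cytotoxicity read-out.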

Read-out in assay [17]: Interleukin-6 (IL6), IL6 (gene 3569)
Put plainly: BSK_CASM3C_IL6: BioMAP Diversity Plus: CASM3C Assay for Interleukin-6 (IL6) Biomarker Activity for (AID 2283040). To be noted: primary human coronary artery smooth muscle cells; actives raise or lower the signal.

Read-out in assay [18]: Tissue plasminogen activator (tPA), PLAT (gene 5327)
Put plainly: BSK_BE3C_tPA: BioMAP Diversity Plus: BE3C Assay for Tissue plasminogen activator (tPA) Biomarker Activity (AID 2283041). To be noted: primary human bronchial epithelial cells; actives raise or lower the signal. The essentials:
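tPA measured by ELISA 24 h after dosing human primary bronchial epithelial cells (BE3C system). Changes in either direction were fitted against DMSO. Parallel cultures were stained with SRB to flag overt cytotoxicity.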

Assay [19] is described as follows: BSK_BE3C_SRB: Viability Assessment in the BioMAP Diversity Plus: BE3C Assay (AID 2283028). As to conditions: primary human bronchial epithelial cells. The essentials: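 Primary human bronchial epithelium; chemical dosing, 24 h; 10% TCA fix, 0.1% SRB stain, A560; bidirectional fit vs DMSO baseline.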
Read-out in assay [20]: Vascular cell adhesion molecule 1 (VCAM1), VCAM1 (gene 7412)
The assay is described as follows: BSK_4H_VCAM1: BioMAP Diversity Plus: 4H Assay for Vascular cell adhesion molecule 1 (VCAM1) Biomarker Activity (AID 2283033).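 Also: cell-surface VCAM-1 protein measured by ELISA.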 As to conditions: primary human endothelial cells (HUVEC); actives raise or lower the signal. The essentials: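 VCAM-1 ELISA read 24 h after chemical dosing of HUVEC in the BioMAP 4H system, with gain or loss of signal fitted relative to DMSO. Parallel SRB staining (560 nm) checked overt cytotoxicity.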

Results filed as inconclusive are left out. Activity calls are given as the source filed them. The calls were made as follows, unless noted: active = hit-call score of the fitted dose curve at least 0.9, where 1 is the maximum; inactive = score below 0.9.

human Vitamin D Receptor (VDR), VDR (gene 7421), sequence (P11473 whole entry, looked up, the tested form may be a part): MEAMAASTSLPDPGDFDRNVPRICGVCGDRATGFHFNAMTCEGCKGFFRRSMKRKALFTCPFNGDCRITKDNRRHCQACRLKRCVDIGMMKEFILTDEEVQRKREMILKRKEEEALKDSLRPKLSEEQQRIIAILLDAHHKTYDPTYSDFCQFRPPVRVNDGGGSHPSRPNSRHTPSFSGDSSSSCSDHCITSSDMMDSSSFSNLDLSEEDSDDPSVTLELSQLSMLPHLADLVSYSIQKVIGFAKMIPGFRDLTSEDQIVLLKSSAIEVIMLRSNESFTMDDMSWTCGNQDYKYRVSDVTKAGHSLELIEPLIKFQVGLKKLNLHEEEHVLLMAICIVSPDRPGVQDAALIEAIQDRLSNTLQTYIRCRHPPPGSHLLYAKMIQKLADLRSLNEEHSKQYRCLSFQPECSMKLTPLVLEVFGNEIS

With `CC[C@H](C)C(=O)O[C@H]1C[C@@H](C)C=C2C=C[C@H](C)[C@H](CC[C@@H]3C[C@@H](O)CC(=O)O3)[C@H]21`, the outcome in [1], in assay [7] and in assay [17] was inactive. The AC50 (in general, the concentration at which the activity in the assay is half-maximal) in [2] is 9.87 µM (active); in [3], 33.8 µM (active); in assay [4], 28.3 µM (active); in assay [5], 32.9 µM (active); in [6], 19.9 µM (active); in assay [8] it was 19.9 µM (active). In addition, the AC50 in assay [9] was 27.3 µM (active); in assay [10], 35.9 µM (active); in [11], 36.3 µM (active); in [12], 36.1 µM (active); in [13] it was 34 µM (active); in assay [14] it was 28.8 µM (active). The AC50 in assay [15] is 32.1 µM (active); in [16] it was 30.9 µM (active); in assay [18], 25.6 µM (active).

Take `Fc1ccccc1[C@@H](F)COC1CCC(Nc2ncnc3[nH]ncc23)CC1` (stereo not given in full): the outcome in [1], in assay [3], in assay [19], in [7], in [9] and in [10] was inactive. In addition, the result in assay [20], in assay [11], in assay [12], in [13], in [14] and in assay [15] was inactive. Further, the outcome in assay [16] and in assay [17] was inactive. The AC50 in assay [2] is 27.6 µM (active); in assay [4], 39 µM (active); in assay [5] it was 29.2 µM (active); in assay [8] it was 28.2 µM (active).

Consider `Cn1c(=O)cc(Oc2ccc(F)cc2F)c2cnc(NCC(C)(C)O)nc21`, for which the outcome in [1], in assay [2], in assay [3], in [4], in assay [5] and in [6] was inactive. In addition, the result in assay [19], in assay [8], in assay [9], in [10], in [20] and in assay [11] was inactive. The result in assay [12], in assay [13], in assay [15] and in assay [16] was inactive. Also, the values for the AC50 in assay [7], in [14] and in [17] were 4.61 µM (active), 9.04 µM (active) and 5.13 µM (active), respectively.

Take `COc1ccc(-n2nc(C(F)F)cc2-c2ccc(S(C)=O)cc2)cc1` (stereo not given): the molecule was called inactive in assay [1], in assay [2], in assay [3], in assay [4], in assay [5] and in assay [19]. Also, the outcome in assay [7], in assay [9], in [10], in assay [20], in assay [11] and in assay [12] was inactive. For the same molecule, the outcome in [13], in [14], in [15], in [16] and in assay [17] was inactive.

For the molecule `O=C(O)c1cccc(Oc2ccccc2)c1`, the call in assay [1], in assay [2], in assay [3], in [4], in assay [5] and in [6] was inactive. Further, the outcome in [19], in assay [7], in assay [8], in [9], in assay [10] and in assay [20] was inactive. The outcome in assay [11], in assay [12], in [13], in assay [14], in assay [15] and in assay [16] was inactive. In addition, in assay [17], the outcome was inactive.

In the case of `CC/C(=C\C(=N/O)C(N)=O)C(C)[N+](=O)[O-]` (stereo not given), the result in [1], in [2], in [3], in assay [4], in [5] and in [6] was inactive. Also, the result in assay [19], in assay [7], in assay [8], in [9], in [10] and in assay [20] was inactive. Moreover, the result in assay [12], in assay [13], in assay [14], in [15], in assay [16] and in [17] was inactive. The AC50 in assay [11] is 29.8 µM (active).
